Source: PubChem BioAssay (NCI)
Where “and” joins values, the source holds several entries; their conditions need not be identical. Equal values may be shown once. This is part of a sample that, as a whole, favours compounds with a hit. Of some 79,000 tested, about 15% had one in any assay. No stated cut-off is given here; in the data, active means growth inhibition above about 70%; inactive means the rest.

What was measured:
[1] = NCI Yeast Anticancer Drug Screen. Data for the rad50 strain (AID 155);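 further: 0% = growth of vehicle-only cultures of the same strain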; settings: S. cerevisiae rad50 strain growth inhibition; at 50.0 µM; active compounds read high
In short: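 A DNA repair-deficient yeast mutant serves as the test organism; compound-induced growth inhibition is calculated against vehicle-treated cells.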

[2] = NCI Yeast Anticancer Drug Screen. Data for the mec2-1 strain (AID 157); settings: S. cerevisiae mec2-1 strain, at 50.0 µM, active compounds read high
In short: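 Growth inhibition is read against vehicle-treated controls after compound exposure of the mec2-1 yeast strain, which is defective in DNA damage repair or cell cycle control.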

[3] = NCI Yeast Anticancer Drug Screen. Data for the sgs1 mgt1 strain (AID 161);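 further: 0% = growth of cultures given vehicle only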; settings: S. cerevisiae sgs1 mgt1 strain, at 50.0 µM, active compounds read high
In short: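 Yeast cells carrying a defined DNA-repair defect were exposed to test compounds. Growth inhibition was measured relative to vehicle-treated controls.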

[4] = NCI Yeast Anticancer Drug Screen. Data for the cln2 rad14 strain (AID 165);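 further: 0% = growth equal to vehicle treated cultures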; settings: S. cerevisiae cln2 rad14 strain, at 50.0 µM, active compounds read high
In short: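 Growth inhibition, relative to vehicle-treated controls, is the read-out. The test organism is a yeast strain with defined genetic alterations, cln2 rad14.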

[5] = NCI Yeast Anticancer Drug Screen. Data for the bub3 strain (AID 167); settings: S. cerevisiae bub3 mutant strain, at 50.0 µM, active compounds read high
In short: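 Inhibition values come from growth of compound-treated mutant yeast normalised to vehicle-treated controls.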

[6] = NCI Yeast Anticancer Drug Screen. Data for the mlh1 rad18 strain (AID 175); settings: S. cerevisiae mlh1 rad18 strain growth inhibition; at 50.0 µM; active compounds read high
In short: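 Cells of a genetically altered yeast strain, deficient in DNA damage repair, were treated with compound. Their growth was then compared with that of vehicle-treated cultures to give inhibition.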

Measured: growth inhibition

N.O=S(=O)(O)O.[Al]
inactive: [1] 6.55% | [2] 7.45% | [3] 4.85% | [4] -3.8% | [5] -5.1% | [6] -2.4%

NNc1c(C(N)=O)c2c(N)ncnc2n1C1OC(CO)C(O)C1O (configuration not stated)
inactive: [1] -0.6% | [2] 37.8% | [3] 4.9% | [4] 10.5% | [5] 4.55% | [6] 19.9%

CC(C)=NNC1=NC(CC(C)C)P(=O)(NCCCCNP2(=O)SC(NN=C(C)C)=NC2CC(C)C)S1 (configuration not stated)
inactive: [1] -5.25% | [2] 17.5% | [3] 11.1% | [4] -18.2% | [5] -11.3% | [6] 6.15%

CCOC(OCC)c1ccccc1
inactive: [1] 7.95% | [2] -5% | [3] -4.95% | [4] -11.9% | [5] 6.6% | [6] 14.2%

CO/C=C/c1ccc2c(c1)OCO2
inactive: [1] 34.6% | [2] 25.5% | [3] 16.7% | [4] 10.2% | [5] 12.7% | [6] -10.8%

CCN1C(=O)C(=Cc2ccc(-c3ccccc3)cc2)C(=O)N(CC)C1=S
inactive: [1] 32.4% | [2] -5.5% | [3] 23.1% | [4] 16.9% | [5] 15.4% | [6] 20.4%

CCOP(=O)(OCC)C(C#N)Cc1ccco1 (configuration not stated)
inactive: [1] -19.2% | [2] -23.9% | [3] -14.1% | [4] -9.4% | [5] -4.1% | [6] 1.9%

OCCCCO
inactive: [1] -5.9% | [2] -1.7% | [3] -12% | [4] -10.4% | [5] -12.1% | [6] 1.35%

O=C1CC(=O)N(C2CCC(C3CCCCC3)CC2)C(=O)N1 (configuration not stated)
inactive: [1] 14.1% | [2] 4.85% | [3] 27.5% | [4] 1.35% | [5] 22.3% | [6] 5.75%

CC(=O)Nc1ccc(C(=O)O)cc1 (tested in a mixture with another compound)
inactive: [1] -25.9% | [2] -43.6% | [3] -17.4% | [4] 3.65% | [5] -46.2% | [6] -7.75%

COCC#CCN(C)C
inactive: [1] -7.75% | [2] -8.3% | [3] -13.8% | [4] 2.85% | [5] 9.95% | [6] -9.4%

CCOP(=O)(OCC)/C(C#N)=C/c1cn(C)cn1
inactive: [1] -3.35% | [2] 1.95% | [3] -5.95% | [4] -16.1% | [5] -4.65% | [6] -21.8%

CC(=O)CC1(OC(=O)C2C(C=C(C)C)C2(C)C)C(=O)Nc2ccccc21 (configuration not stated)
inactive: [1] 40.5% | [2] 16.4% | [3] 18.6% | [4] 8.85% | [5] 23.1% | [6] 39.5%

N#CC1(c2ccccc2)CCCC1
inactive: [1] 5.7% | [2] 8.25% | [3] -4.7% | [4] 11.6% | [5] -4.05% | [6] 2.2%

O=[N+]([O-])c1ncccc1NCCN1CCCC1
inactive: [1] -2.2% | [2] -0.5% | [3] -15.8% | [4] -29.3% | [5] 7.05% | [6] 4.7%

CC1CCC2C(C)C3C(CC4C5CC=C6CC(OC7OC(CO)C(O)C(OC8OC(CO)C(O)C(O)C8O)C7OC7OC(C)C(O)C(O)C7O)CCC6(C)C5CCC43C)N2C1 (configuration not stated)
inactive: [1] -3.25% and 9.1% | [2] 11.8% and -8.5% | [3] -5.75% and 10.2% | [4] -6.3% and -9.3% | [5] -1.65% and 1.95% | [6] 36.5% and 15.3%

COC(C)CCOC(=O)Cc1ccccc1 (configuration not stated)
inactive: [1] 16.1% | [2] -5.25% | [3] -0.15% | [4] -41% | [5] 13.4% | [6] 5.25%

CCOP(=O)(OCC)c1cc2cc(O)ccc2oc1=O
inactive: [1] -40% | [2] -26% | [3] -32.2% | [4] 2.75% | [5] -8.75% | [6] -50.7%

C=CC(=O)NCO
inactive: [1] -3.9% | [2] 15.2% | [3] -1.4% | [4] -20.4% | [5] 3.6% | [6] -12.3%

[N-]=[N+]=NC1C2CC3CC(C2)CC1C3 (configuration not stated)
inactive: [1] -15.7% | [2] 8.3% | [3] -7.2% | [4] -6.6% | [5] -10.7% | [6] -24.8%

Nc1ccccc1C(=O)O
inactive: [1] 15.3% | [2] 18.4% | [3] 0.7% | [4] 8.6% | [5] 18.4% | [6] 3.8%

O=C1NC(=O)C2(CCc3ccc(N(CCCl)CCCl)cc32)N1 (configuration not stated)
inactive: [1] 14.1% | [2] -19.5% | [3] -4.75% | [4] 11.9% | [5] -16.6% | [6] 11.1%

O=[N+]([O-])c1cccc(/C=C/C=C/c2ccc(Cl)c(S(=O)(=O)F)c2)c1
inactive: [1] 7.95% | [2] 14.4% | [3] -39.5% | [4] 6.5% | [5] 9.05% | [6] -7.1%

CC(COC(=O)NCc1ccccc1)OC(N)=O (configuration not stated)
inactive: [1] -1.05% | [2] -14.8% | [3] 13.1% | [4] -10.3% | [5] 1.15% | [6] -11.4%

C[As+](C)(C)c1cccc(N)c1
inactive: [1] -1.6% | [2] -6.6% | [3] -10.1% | [4] -14.8% | [5] -1% | [6] 0.45%

CCN1C(=O)C(=C/C=C/C=C2/N(C)c3ccccc3C2(C)C)C(=O)N(CC)C1=S
inactive: [1] -28.9% | [2] -8.25% | [3] -11.3% | [4] -32.5% | [5] 0.45% | [6] 0.35%

O=c1oc2cc(O)ccc2c(O)c1C(c1ccccn1)c1c(O)c2ccc(O)cc2oc1=O
inactive: [1] 12.6% | [2] 9.15% | [3] -13.7% | [4] -1.85% | [5] -17.4% | [6] -52%

C[CH2][Sn]1([CH2]C)[O]C(=O)[O][Sn]([CH2]C)([CH2]C)[O]1
inactive: [1] -30.1% | [2] 0.95% | [3] -30.2% | [4] -5.05% | [5] -6.05% | [6] -53.3%

CNC(=O)Oc1ccccc1N
inactive: [1] -2.8% | [2] -1.15% | [3] -5.05% | [4] 3.7% | [5] -25.2% | [6] -5.2%

NNC(=O)c1cc([N+](=O)[O-])c(O)c([N+](=O)[O-])c1
inactive: [1] -9.85% | [2] -14.8% | [3] 8.35% | [4] 7.4% | [5] 11.8% | [6] -5.55%

CC(=O)OC1CC2(C)C3(CO3)C1OC1C=C(C)C(=O)C(O)C12CO (configuration not stated)
inactive: [1] -10.4% | [2] -3.95% | [3] 2.75% | [4] 26.5% | [5] 8.7% | [6] 11.3%

CCCCCCN1C(C)C1C(C)C (configuration not stated)
inactive: [1] 5.7% | [2] 12.2% | [3] 2.25% | [4] -3.8% | [5] -4.15% | [6] 1.6%

Cc1cc2[nH]c3c(C#N)c(OC(=O)N(C)C)c(C)c(=O)n3c2cc1C
inactive: [1] 37.3% | [2] 22.3% | [3] 31.6% | [4] 17.1% | [5] 27.9% | [6] 39%

[C-]#[O+].[C-]#[O+].[C-]#[O+].[C-]#[O+].[Cr].c1ccc([PH+](CC[PH+](c2ccccc2)c2ccccc2)CC[PH+](c2ccccc2)c2ccccc2)cc1
inactive: [1] 14.9% | [2] 3.75% | [3] -3.35% | [4] 32.2% | [5] 19.4% | [6] 6.2%

O=CNc1ccc(Cl)cc1C(=O)c1ccccc1
inactive: [1] 9.8% | [2] -0.35% | [3] 15.2% | [4] 28.8% | [5] 21.6% | [6] 4.4%

O=[N+]([O-])c1cc(Cl)ccc1O
inactive: [1] 0.2% | [2] -5.65% | [3] -6.5% | [4] 14.2% | [5] -7.15% | [6] 3.75%

O=[N+]([O-])O.[Tl]
inactive: [1] -5.5% | [2] -23.2% | [3] -16.8% | [4] 6.8% | [5] -19.4% | [6] -18.4%
